This note sets out measurements from PubChem BioAssay AID743100 (Vanderbilt Specialized Chemistry Center, 2013).

Unmarked numbers belong to inactive results. The source made the active and inactive calls.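 Rule for the calls: active = calcium response above 60% of the acetylcholine maximum at human M5, as a positive modulator; inactive = the rest.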

Muscarinic acetylcholine receptor M5 (Homo sapiens), sequence (P08912 whole entry, looked up): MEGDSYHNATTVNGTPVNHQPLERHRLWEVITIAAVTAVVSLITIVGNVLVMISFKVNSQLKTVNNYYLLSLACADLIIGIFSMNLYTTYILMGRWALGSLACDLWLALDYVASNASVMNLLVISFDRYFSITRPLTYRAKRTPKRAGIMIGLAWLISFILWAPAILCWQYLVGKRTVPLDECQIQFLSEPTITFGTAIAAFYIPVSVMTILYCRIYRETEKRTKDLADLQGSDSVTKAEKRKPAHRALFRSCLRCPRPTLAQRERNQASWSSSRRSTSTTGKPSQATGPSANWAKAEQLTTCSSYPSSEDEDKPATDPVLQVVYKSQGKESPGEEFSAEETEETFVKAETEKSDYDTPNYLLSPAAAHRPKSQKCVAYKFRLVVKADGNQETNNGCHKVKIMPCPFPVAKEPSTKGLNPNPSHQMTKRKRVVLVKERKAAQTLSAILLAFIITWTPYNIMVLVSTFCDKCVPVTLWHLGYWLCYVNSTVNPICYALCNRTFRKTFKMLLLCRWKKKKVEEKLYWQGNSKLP

The assay has as its target Muscarinic acetylcholine receptor M5 (Homo sapiens) (UniProt P08912). The experiment in a line: potentiators of ACh response at human M5 – cell-based, single concentration, CHO-K1 hM5, calcium flux (AID 743100). Conditions: CHO-K1 hM5, Fluo-4 calcium flux, ACh EC20, hits give high values; at 10 µM unless noted. In general terms: Calcium assays in cells follow changes in intracellular calcium, usually with a dye or a luminescent sensor.
On to `CCN(Cc1ccccc1)C(=O)C1CCN(S(=O)(=O)c2ccc(C)s2)CC1`, for which the % ACh max response was 68.8% [at 30 µM] (active).

In the case of `CCN(CC1CCN(S(=O)(=O)c2ccc3cn[nH]c3c2)CC1)C(=O)c1ccccc1`, the % ACh max response was 13.7%.

With `CCN(Cc1ccccc1C(F)(F)F)C(=O)C1(F)CCN(S(=O)(=O)c2ccc(-n3cccn3)cc2)CC1`, the % ACh max response is 51.8%.

For the compound `COc1ccc(S(=O)(=O)N2CCC(CN(Cc3ccccc3)C(C)=O)CC2)cc1`, the % ACh max response is 11.8%.

With `CCN(Cc1ccccc1)C(=O)C1CCN(S(=O)(=O)c2ccc(OC)c(OC)c2)CC1`, the % ACh max response is 56% [at 30 µM].

In the case of `CCN(Cc1ccccc1)C(=O)C1CCN(S(=O)(=O)c2ccc(Br)cc2)CC1`, the % ACh max response was 62.1% [at 30 µM] (active).

`CCN(Cc1ccccc1C(F)(F)F)C(=O)C1CCN(S(=O)(=O)c2ccc3cn[nH]c3c2)CC1`: the % ACh max response was 84.2% (active).

As to `CCN(Cc1ccccc1)C(=O)C1CCN(S(=O)(=O)CC(C)(C)C)CC1`, the % ACh max response was 17% [at 30 µM].

As to `CCN(Cc1cccc(C#N)c1)C(=O)C1CCN(S(=O)(=O)c2ccc3cn[nH]c3c2)CC1`, the % ACh max response was 46.2%.

As to `CCN(Cc1ccccc1)C(=O)C1CCN(S(=O)(=O)c2ccc3cn[nH]c3c2)CC1`, the % ACh max response is 83.1% [at 30 µM] (active).

As for `CCN(Cc1ccccn1)C(=O)C1CCN(S(=O)(=O)c2ccc3cn[nH]c3c2)CC1`, the % ACh max response is 35.1%.

`CCN(Cc1ccccc1OC(F)(F)F)C(=O)C1CCN(S(=O)(=O)c2ccc3cn[nH]c3c2)CC1`: the % ACh max response was 73.2% (active).

In the case of `CCN(Cc1ccccc1)C(=O)C1CCN(S(=O)(=O)c2ccc3nsnc3c2)CC1`, the % ACh max response is 77.9% [at 30 µM] (active).

With `CCN(Cc1cccc(C(F)(F)F)c1)C(=O)C1CCN(S(=O)(=O)c2ccc3cn[nH]c3c2)CC1`, the % ACh max response was 35.4%.

As for `CCN(Cc1ccccc1C(F)(F)F)C(=O)C1CCN(S(=O)(=O)c2ccc3occc3c2)CC1`, the % ACh max response is 84.8% (active).

For `CCN(Cc1ccccc1)C(=O)C1CCN(S(=O)(=O)c2ccccc2C)CC1`, the % ACh max response was 28.6% [at 30 µM].

Turning to `CCN(Cc1ccc(OC)cc1)C(=O)C1CCN(S(=O)(=O)c2ccc3cn[nH]c3c2)CC1`, the % ACh max response is 32%.

Consider `CCN(Cc1ccccc1)C(=O)C1CCN(S(=O)(=O)c2ccc(C(C)=O)cc2)CC1`, for which the % ACh max response was 58.4% [at 30 µM].

With `CCN(Cc1ccccc1)C(=O)C1CCNCC1`, the % ACh max response was 14.9% [at 30 µM].

On to `CCN(Cc1ccccc1)C(=O)C1CCN(S(=O)(=O)c2ccc(C(F)(F)F)nc2)CC1`, for which the % ACh max response was 56.9% [at 30 µM].

Take `CN(C)C(=O)C1(Cc2ccccc2)CCN(S(=O)(=O)c2ccc3occc3c2)CC1`: the % ACh max response is 8.49%.

On to `CCN(Cc1ccc(C(F)(F)F)cc1)C(=O)C1CCN(S(=O)(=O)c2ccc3cn[nH]c3c2)CC1`, for which the % ACh max response was 24.2%.

As to `CCN(Cc1ccccc1)C(=O)C1CCN(S(=O)(=O)c2ccccc2Cl)CC1`, the % ACh max response is 33.6% [at 30 µM].

For `CCN(Cc1ccccc1)C(=O)C1CCN(S(=O)(=O)c2cccc(C(F)(F)F)c2)CC1`, the % ACh max response is 63.9% [at 30 µM] (active).

On to `CCN(Cc1ccccc1)C(=O)C1CCN(S(=O)(=O)c2ccc3ncccc3c2)CC1`, for which the % ACh max response was 63.4% [at 30 µM] (active).

For the compound `CCN(Cc1ccccc1)C(=O)C1CCN(S(=O)(=O)c2ccccc2C#N)CC1`, the % ACh max response is 24% [at 30 µM].

Regarding `CCN(Cc1ccccc1)C(=O)C1CCN(S(=O)(=O)c2ccc3[nH]ncc3c2)CC1`, the % ACh max response was 84.3% [at 30 µM] (active).

For `CC(=O)N(Cc1ccccc1)CC1CCN(S(=O)(=O)c2ccc(OC(F)(F)F)cc2)CC1`, the % ACh max response was 6.72%.

For the compound `CCN(C(=O)C1CCN(S(=O)(=O)c2ccc(-n3cccn3)cc2)CC1)[C@H](C)c1ccccc1`, the % ACh max response was 97.5% (active).

Regarding `CCN(Cc1cccc(F)c1F)C(=O)C1CCN(S(=O)(=O)c2ccc3cn[nH]c3c2)CC1`, the % ACh max response was 63.7% (active).

Take `CCN(Cc1ccccc1C(F)(F)F)C(=O)C1(F)CCN(S(=O)(=O)c2ccc3occc3c2)CC1`: the % ACh max response is 54%.

Take `CCN(C(=O)C1CCN(S(=O)(=O)c2ccc3c(c2)CCC3)CC1)[C@H](C)c1ccccc1`: the % ACh max response was 91.5% (active).

Turning to `CCN(Cc1ccccc1)C(=O)C1CCN(S(=O)(=O)c2cccnc2Cl)CC1`, the % ACh max response was 30% [at 30 µM].
